Inconclusive results are not listed. Calls of active or inactive are those of the source. Unless noted, calls follow the shape of the full dose curve.

The results in this text go back to PubChem BioAssay (NCATS).

The target in assay [1] is Vitamin D3 receptor (Homo sapiens) (UniProt P11473). The assay is described as follows: qHTS assay for small molecule agonists of vitamin D receptor signaling (AID 588543).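 Also: 0% = DMSO basal and 100% = reference agonist control.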 The procedure, abridged:
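β-lactamase reporter, VDR-UAS-bla HEK293T, agonist mode. Cells plated 5 h at 37 °C, compound titration 16 h at 37 °C, CCF4 dye 2 h RT, ratio 460/530 nm. Hill fit → EC50, efficacy vs 50 nM 1α,25-(OH)2D3.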
(In general: Quantitative high-throughput screening tests each substance at several concentrations.)

Assay [2] has as its target Thyroid hormone receptor beta (Homo sapiens) (UniProt P10828). The assay can be described thus: qHTS assay for small molecule agonists of thyroid hormone receptor beta signaling (AID 588545). A digest of the protocol: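 Cells (2500/well) were seeded, incubated 4 hrs at 37 C, dosed with a compound series, incubated 18 hrs, loaded with CCF4 dye for 2 hrs at RT, then read for fluorescence. Data were scaled between DMSO (0%) and 10 nM T3 (100%).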

Assay [3] has the same target. The assay is described as follows: qHTS assay for small molecule antagonists of thyroid hormone receptor beta signaling (AID 588547; active = well fitted inhibition curve with a large enough effect in the signal ratio, with a control signal flat, not every such curve was filed as active; the % refers to the signal ratio;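 also: cells stimulated with 0.4 nM T3 agonist during compound exposure; series mostly up to about 77 µM; % is scaled to controls: 0 for no effect and ±100 for the full control effect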). As to conditions: TR-UAS-bla HEK293, beta-lactamase ratio, antagonist mode, 18 h. A digest of the protocol: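 TR-UAS-bla GripTite HEK293 cells in 2% charcoal/dextran FBS medium; compounds 0.59 nM to 92 uM with T3 at 0.4nM final, 18 h at 37 C. Beta-lactamase read by CCF4 fluorescence (460/530 nm); Hill fits gave IC50 and efficacy.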

Assay [4] is described as follows: qHTS assay for small molecule agonists of the antioxidant response element (ARE) signaling pathway (AID 651741; active = well fitted activation curve with a large enough effect in the signal ratio; the % refers to the signal ratio; also: % of control where 0% means no effect). A digest of the protocol: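 HepG2 ARE-bla cells plated at 2,000 cells/well and incubated 5 h at 37 C/5% CO2 received 23 nL compound in DMSO. After 16 h at 37 C, LiveBLAzer B/G FRET substrate was applied for 2 h at room temperature and fluorescence read.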

Assay [5] is described as follows: qHTS assay for small molecule activators of the p53 signaling pathway (AID 651743; active = well fitted activation curve with a large enough effect in the signal ratio, not every such curve was filed as active; the % refers to the signal ratio; also: series mostly up to about 92 µM; % of control where 0% means no effect). As to conditions: HCT-116 p53RE-bla, beta-lactamase FRET ratio, 16 h; stronger effect = higher value. A digest of the protocol: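 HCT-116 p53RE-bla, 4,000 cells/well; 5 h settle; cpd/DMSO 16 h, 37 C; LiveBLAzer B/G 2 h RT; fluorescence intensity.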
Assay [6] can be described thus: qHTS assay for small molecule activators of the nuclear factor-kappa B (NF-kB) signaling pathway (AID 651749; active = well fitted activation curve with a large enough effect in the signal ratio; the % refers to the signal ratio; also: series mostly up to about 77 µM; % of control where 0% means no effect). As to conditions: NF-kB-bla ME-180 cells, beta-lactamase FRET ratio, 16 h; stronger effect = higher value. A digest of the protocol: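 Incubation lasted 16 hr at 37C in 5% CO2 after 23 nL compound addition to ME-180 NF-kB-bla cells. Activation appears as beta-lactamase-mediated FRET loss.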

Assay [7] in a line: qHTS assay for environmental chemicals that activate the Aryl hydrocarbon Receptor (AhR) signaling pathway (AID 651777; active = well fitted curve in the direction sought with a large enough effect; an effect the other way counts as inactive or inconclusive; also: potency is read from the fitted curve at half-maximal effect; nearly all actives have a fitted effect of over 15% in size). As to conditions: 1A2-DRE human hepatoma cells, luciferase, 24 h. A digest of the protocol: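 AhR activation is scored as a rise in luciferase from a stable DRE–CYP1A2 promoter construct in human hepatoma cells. Treatment lasts 24 hr at 37 C; detection uses One-Glo after 30 min at room temperature.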

Assay [8] has as its target Luciferin 4-monooxygenase (Photinus pyralis) (UniProt P08659). The assay can be described thus: Biochemical firefly luciferase enzyme assay for NPC (AID 624030; active = well fitted curve in the direction sought with a large enough effect; an effect the other way counts as inactive or inconclusive;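 also: purified P. pyralis luciferase at 10 nM with luciferin and ATP substrate; series mostly up to about 59 µM; 0% = DMSO and -100% = full luciferase inhibition by PTC124 control; nearly all actives have a fitted effect of over 70% in size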). A digest of the protocol:
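Purified P. pyralis luciferase at 10 nM in 50 mM Tris Acetate (final), luminescence read within 5 minutes of enzyme addition to compounds. Activity normalised to PTC124 versus DMSO; concentration-response curves classed by r2, magnitude and activity.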

A short description of assay [9]: S16 Schwann cell viability assay (CellTiter-Glo assay) (AID 624031; active = well fitted curve in the direction sought with a large enough effect; an effect the other way counts as inactive or inconclusive;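 also: native untransfected S16 rat Schwann cells; cellular ATP luminescence as a viability measure; series mostly up to about 58 µM; plate controls were DMSO-treated cells for no effect and cell-free wells for full effect; nearly all actives have a fitted effect of over 70% in size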). The procedure, abridged: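 Cells were seeded at 500-750 per well in phenol red-free DMEM with 10% FBS and left overnight. Compounds or DMSO were pinned in, incubation ran 24 h at 37 °C/5% CO2, then CellTiter-Glo reagent was added and luminescence measured.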
The nature of assay [10]: S16 Schwann cell PMP22 intronic element firefly luciferase assay (AID 624032; active = well fitted curve in the direction sought with a large enough effect; an effect the other way counts as inactive or inconclusive;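 also: series mostly up to about 58 µM; plate controls were DMSO for no effect and PTC124 positive control mean for full effect; nearly all actives have a fitted effect of over 30% in size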). The procedure, abridged: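 Rat S16 Schwann cells stably carrying firefly luciferase driven by a PMP22 intronic element, in 10% FBS, treated 24 h at 37 C. ONE-Glo luminescence normalized to PTC124 control and DMSO (0%); curves classed by r2, magnitude and activity.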
Assay [11] in a line: S16 Schwann cell PMP22 intronic element beta-lactamase assay (AID 624044).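 Also: 0% = DMSO and -100% = potassium clavulanate positive control; nearly all actives have a fitted effect of over 15% in size.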 A digest of the protocol:
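Rat S16 Schwann cells with beta-Lac driven by a PMP22 intronic element, compound-treated 24 h at 37 °C. LiveBLAzer FRET B/G read: 460 nm normalized to potassium clavulanate vs DMSO; 535 nm FRET as viability; concentration-effect curves classified.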

Assay [12] can be described thus: qHTS assay for small molecule agonists of retinoid X receptor alpha signaling (AID 588544).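 As to activation: 0% = DMSO basal wells and 100% = reference agonist.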 As to conditions: HEK293T RXRa-UAS-bla, beta-lactamase reporter, 18 h; 530 nm emission.
In assay [13] the target is Retinoic acid receptor RXR-alpha (Homo sapiens) (UniProt P19793). Described as above.
Sequence of Retinoic acid receptor RXR-alpha (Homo sapiens) (P19793 whole entry, looked up): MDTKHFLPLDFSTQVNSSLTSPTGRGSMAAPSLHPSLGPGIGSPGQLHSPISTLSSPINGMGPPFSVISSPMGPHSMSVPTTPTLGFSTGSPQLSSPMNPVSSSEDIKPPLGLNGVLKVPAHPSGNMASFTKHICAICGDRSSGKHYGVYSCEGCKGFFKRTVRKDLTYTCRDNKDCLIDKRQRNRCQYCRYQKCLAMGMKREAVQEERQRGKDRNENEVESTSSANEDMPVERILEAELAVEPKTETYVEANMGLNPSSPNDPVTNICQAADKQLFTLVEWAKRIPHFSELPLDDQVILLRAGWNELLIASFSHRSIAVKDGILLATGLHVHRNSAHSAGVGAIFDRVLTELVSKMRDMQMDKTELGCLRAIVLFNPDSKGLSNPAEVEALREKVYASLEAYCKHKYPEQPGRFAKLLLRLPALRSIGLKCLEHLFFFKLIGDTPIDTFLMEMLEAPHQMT
Assay [14] in a line: qHTS assay for small molecule antagonists of retinoid X receptor alpha signaling (AID 588546; active = well fitted inhibition curve with a large enough effect in the signal ratio, with a control signal flat, not every such curve was filed as active; the % refers to the signal ratio;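 also: cells stimulated with 9-cis-retinoic acid as agonist; % is scaled to controls: 0 for no effect and ±100 for the full control effect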). As to conditions: HEK293T RXRa-UAS-bla, beta-lactamase ratio, antagonist mode; measured here: W530 green channel, cytotoxicity proxy. A digest of the protocol: (§1)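 Beta-lactamase reporter inhibition, read as CCF4 fluorescence ratio (ex 405, em 460/530 nm) after 2 h at RT. HEK293T UAS-bla cells, 2500/well, were stimulated with 9-cis-RA at 500 or 100 nM final alongside test compound for 18 h at 37 C.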

The target of assay [15] is Retinoic acid receptor RXR-alpha (Homo sapiens) (UniProt P19793). Described as above. As to conditions: HEK293T RXRa-UAS-bla, beta-lactamase ratio, antagonist mode. The procedure, abridged: as §1
For assay [16], the target named is Voltage-gated inwardly rectifying potassium channel KCNH2 (Homo sapiens) (UniProt Q12809). The assay can be described thus: qHTS Assay for Small Molecule Inhibitors of the Human hERG Channel Activity (AID 588834; active = well fitted curve in the direction sought with a large enough effect; an effect the other way counts as inactive or inconclusive;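 also: top concentration of the series differs between compounds; % is scaled to controls: 0 for no effect and ±100 for the full control effect; lower thallium flux fluorescence means stronger hERG block; nearly all actives have a fitted effect of over 50% in size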). A digest of the protocol:
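Concentration-response qHTS measuring drop in thallium-sensitive dye signal. U2OS cells carrying BacMam hERG; compound exposure ~10 min, then stimulation buffer and 2 min read at 1 sec intervals.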

Assay [17] can be described thus: qHTS assay for small molecule disruptors of the mitochondrial membrane potential - 1 hr assay (AID 651754). Also: % is scaled to controls: 0 for no effect and ±100 for the full control effect; nearly all actives have a fitted effect of over 35% in size. A digest of the protocol:
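Steps: seed HepG2 cells and let attach overnight; pin-transfer compound or vehicle; incubate 1 hr at 37C; add Mito-MPS dye for 30 min; read two-channel fluorescence for monomer and aggregate forms.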

Assay [18] in a line: qHTS assay for small molecule disruptors of the mitochondrial membrane potential - 5 hr assay (AID 651755). Also: % is scaled to controls: 0 for no effect and ±100 for the full control effect; nearly all actives have a fitted effect of over 40% in size. The procedure, abridged: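 HepG2 cells (2,000/well), attached overnight, exposed to compound 5 hr at 37C, then Mito-MPS dye 30 min. Fluorescence read for monomers (490/535 nm) and aggregates (540/590 nm).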
Assay [19] is described as follows: qHTS assay to identify small molecules that stimulate interleukin-8 (IL-8) secretion (AID 651758; active = well fitted activation curve with a large enough effect in the signal ratio; the % refers to the signal ratio; also: 0% is about no effect). The procedure, abridged: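 THP-1 cells (2000/well) exposed to compound 16 h at 37 C; secreted IL-8 then detected by HTRF with cryptate- and XL665-labelled anti-IL-8 antibody pair after 1-3 h at room temperature.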
In assay [20] the target is Tumor necrosis factor (Homo sapiens) (UniProt P01375). The assay can be described thus: qHTS assay to identify small molecules that stimulate Tumor Necrosis Factor-alpha (TNF-alpha) secretion (AID 651757; active = well fitted curve in the direction sought with a large enough effect in the signal ratio; the % refers to the signal ratio; also: 0% is about no effect). The procedure, abridged:
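Secreted TNF-alpha from compound-treated THP-1 cells (17 hrs, 37 C) was quantified with a homogeneous time-resolved fluorescence antibody assay.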

Sequence of Thyroid hormone receptor beta (Homo sapiens) (P10828 whole entry, looked up): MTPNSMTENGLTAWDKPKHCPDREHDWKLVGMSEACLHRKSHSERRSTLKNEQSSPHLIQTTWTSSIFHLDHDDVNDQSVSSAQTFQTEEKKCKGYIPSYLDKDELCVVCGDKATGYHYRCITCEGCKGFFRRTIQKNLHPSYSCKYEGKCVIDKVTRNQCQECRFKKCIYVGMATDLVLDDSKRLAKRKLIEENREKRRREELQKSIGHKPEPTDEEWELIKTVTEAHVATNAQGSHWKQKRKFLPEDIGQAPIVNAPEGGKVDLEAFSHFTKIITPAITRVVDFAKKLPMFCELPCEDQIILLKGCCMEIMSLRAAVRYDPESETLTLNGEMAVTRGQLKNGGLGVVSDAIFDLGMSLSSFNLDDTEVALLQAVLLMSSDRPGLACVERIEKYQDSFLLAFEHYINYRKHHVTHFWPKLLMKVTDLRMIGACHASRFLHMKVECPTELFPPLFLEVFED
Sequence of Vitamin D3 receptor (Homo sapiens) (P11473 whole entry, looked up): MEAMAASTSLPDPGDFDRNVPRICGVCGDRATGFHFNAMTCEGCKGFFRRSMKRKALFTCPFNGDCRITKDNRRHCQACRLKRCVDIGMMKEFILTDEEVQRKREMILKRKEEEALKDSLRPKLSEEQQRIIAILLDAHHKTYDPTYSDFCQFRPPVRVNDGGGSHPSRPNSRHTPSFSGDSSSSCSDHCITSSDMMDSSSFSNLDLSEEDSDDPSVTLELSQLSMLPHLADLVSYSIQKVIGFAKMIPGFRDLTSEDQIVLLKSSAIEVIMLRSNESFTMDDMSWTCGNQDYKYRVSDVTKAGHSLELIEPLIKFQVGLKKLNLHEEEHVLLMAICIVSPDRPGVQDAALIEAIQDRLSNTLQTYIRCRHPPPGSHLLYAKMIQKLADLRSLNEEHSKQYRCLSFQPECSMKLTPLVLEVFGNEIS
Sequence of Luciferin 4-monooxygenase (Photinus pyralis) (P08659 whole entry, looked up): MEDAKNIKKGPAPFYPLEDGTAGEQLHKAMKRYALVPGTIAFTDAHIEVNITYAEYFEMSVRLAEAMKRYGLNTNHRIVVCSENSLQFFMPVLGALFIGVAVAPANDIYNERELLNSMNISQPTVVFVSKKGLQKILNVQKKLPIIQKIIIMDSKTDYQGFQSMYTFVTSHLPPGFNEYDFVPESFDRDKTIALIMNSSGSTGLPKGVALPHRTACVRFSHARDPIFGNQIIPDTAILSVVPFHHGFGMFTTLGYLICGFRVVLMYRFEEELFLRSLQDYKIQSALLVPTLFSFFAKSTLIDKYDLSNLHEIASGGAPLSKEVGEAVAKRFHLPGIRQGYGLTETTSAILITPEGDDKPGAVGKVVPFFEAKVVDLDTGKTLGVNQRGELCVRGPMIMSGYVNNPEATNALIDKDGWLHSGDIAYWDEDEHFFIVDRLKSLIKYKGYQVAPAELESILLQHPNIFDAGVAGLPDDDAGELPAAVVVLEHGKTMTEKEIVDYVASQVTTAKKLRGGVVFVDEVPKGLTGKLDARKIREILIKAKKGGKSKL
Sequence of Voltage-gated inwardly rectifying potassium channel KCNH2 (Homo sapiens) (Q12809 whole entry, looked up): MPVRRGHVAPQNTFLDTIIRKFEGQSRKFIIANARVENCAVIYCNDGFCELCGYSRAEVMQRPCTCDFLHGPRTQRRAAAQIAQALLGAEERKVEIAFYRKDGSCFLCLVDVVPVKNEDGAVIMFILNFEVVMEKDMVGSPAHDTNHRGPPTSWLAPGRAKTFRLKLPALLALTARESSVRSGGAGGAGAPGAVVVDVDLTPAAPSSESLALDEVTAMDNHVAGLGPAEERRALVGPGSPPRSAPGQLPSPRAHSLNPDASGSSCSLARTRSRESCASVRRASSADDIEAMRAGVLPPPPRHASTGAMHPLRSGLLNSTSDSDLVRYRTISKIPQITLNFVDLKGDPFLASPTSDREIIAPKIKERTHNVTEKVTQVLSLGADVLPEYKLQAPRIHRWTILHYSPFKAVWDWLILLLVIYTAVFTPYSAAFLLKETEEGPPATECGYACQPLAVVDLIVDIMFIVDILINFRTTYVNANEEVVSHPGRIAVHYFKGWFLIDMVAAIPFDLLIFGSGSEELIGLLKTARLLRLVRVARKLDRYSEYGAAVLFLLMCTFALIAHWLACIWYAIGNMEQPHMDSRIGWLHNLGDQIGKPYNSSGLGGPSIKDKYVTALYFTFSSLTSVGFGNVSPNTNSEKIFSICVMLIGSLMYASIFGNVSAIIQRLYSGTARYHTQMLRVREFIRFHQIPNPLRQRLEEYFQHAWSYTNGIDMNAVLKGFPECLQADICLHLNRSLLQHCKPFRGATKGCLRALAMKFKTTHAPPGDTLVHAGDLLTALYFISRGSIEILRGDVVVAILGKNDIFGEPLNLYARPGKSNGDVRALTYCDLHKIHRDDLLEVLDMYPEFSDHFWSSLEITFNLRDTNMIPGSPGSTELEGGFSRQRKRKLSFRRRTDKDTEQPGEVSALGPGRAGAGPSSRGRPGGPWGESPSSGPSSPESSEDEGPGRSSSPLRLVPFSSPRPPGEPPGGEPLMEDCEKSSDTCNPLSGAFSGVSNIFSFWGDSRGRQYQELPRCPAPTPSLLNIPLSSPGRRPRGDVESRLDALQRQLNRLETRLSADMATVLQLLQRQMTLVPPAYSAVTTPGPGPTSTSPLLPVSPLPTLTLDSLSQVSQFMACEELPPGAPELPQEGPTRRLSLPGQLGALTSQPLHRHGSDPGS
Sequence of Tumor necrosis factor (Homo sapiens) (P01375 whole entry, looked up): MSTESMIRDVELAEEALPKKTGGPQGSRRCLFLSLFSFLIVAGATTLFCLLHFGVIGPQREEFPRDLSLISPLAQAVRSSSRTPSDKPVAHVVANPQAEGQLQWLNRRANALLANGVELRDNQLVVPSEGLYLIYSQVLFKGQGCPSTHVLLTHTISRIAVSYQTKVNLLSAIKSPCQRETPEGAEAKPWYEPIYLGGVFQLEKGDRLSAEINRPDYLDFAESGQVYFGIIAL

For the molecule `O=C(/C=C/C=C/c1ccc2c(c1)OCO2)N1CCCCC1`, the outcome in assay [1], in assay [2] and in assay [4] was inactive. Besides, the activity change % (negative = inhibition) in assay [3] was -4.09% (inactive). Besides, the activation in assay [5] was -2.18% (inactive); in assay [6], -1.08% (inactive). Moreover, the Potency in [7] is 14.1 µM (active).

Consider `CCc1cccc2c3c([nH]c12)[C@@](CC)(CC(=O)O)OCC3`, for which the molecule was classed as inactive in [8], in assay [9], in assay [10] and in assay [11].

Consider `COc1ccc(CCC(=O)c2c(O)cc(O[C@@H]3O[C@H](CO)[C@@H](O)[C@H](O)[C@H]3O[C@@H]3O[C@@H](C)[C@H](O)[C@@H](O)[C@H]3O)cc2O)cc1O`, for which the molecule was called inactive in [1], in assay [13], in [2], in assay [16], in [4] and in assay [17]. Moreover, the outcome in assay [18] and in assay [19] was inactive. In addition, the values for the max response in [12], in assay [14] and in [15] were 1.28%, -15.7% and 10.3% (inactive), respectively. For the same molecule, the activity change % (negative = inhibition) in assay [3] is -11.4% (inactive). Besides, the activation in [5] is -3.41% (inactive); in assay [6] it was -2.14% (inactive).

Regarding `CCOC(=O)C(CCc1ccccc1)NC(C)C(=O)N1Cc2ccccc2CC1C(=O)O` (configuration not stated), the molecule was called inactive in assay [8], in [9], in [10] and in assay [11].

Regarding `C=C1C[C@]23C[C@@]1(O)CC[C@H]2[C@@]12C=C[C@H](O)[C@@](C)(C(=O)O1)[C@H]2[C@@H]3C(=O)O`, the molecule was called inactive in assay [1], in assay [13], in assay [2], in assay [16], in assay [4] and in assay [17]. Further, the outcome in assay [18] and in assay [20] was inactive. Also, the max response was -10.6% in assay [12], 4.31% in [14] and 6.93% (inactive) in [15]. In addition, the activity change % (negative = inhibition) in assay [3] was 23.9% (inactive).

On to `CCC(=O)OCC(=O)[C@@]1(OC(=O)CC)[C@@H](C)C[C@H]2[C@@H]3CCC4=CC(=O)C=C[C@]4(C)[C@@]3(F)[C@@H](O)C[C@@]21C`, for which, in assay [8], the molecule was called inactive.
